# Assay results published in PubChem BioAssay (NCI).
# Compounds without any hit were thinned out: in the full panel of roughly 83,000, 20% have a hit.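 Testing used 96-well plates and a 48-hour single-concentration exposure. Example: -40 means 40% of the starting cells died.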 A number with no mark means an inactive call. Activity calls are given as the source filed them. How the source made its calls: active means growth percent below 10; inactive means the rest.
# Key:
# Test in all cases: NCI-60 one-dose screen, 48 h (100 = growth as untreated, 0 = no growth, -100 = all killed)
# RPMI-8226 leukemia = settings: 10 µM unless noted
# OVCAR-8 ovarian = settings: 10 µM unless noted
# OVCAR-5 ovarian = settings: 10 µM unless noted
# OVCAR-4 ovarian = settings: 10 µM unless noted
# IGROV1 ovarian = settings: 10 µM unless noted
# OVCAR-3 ovarian = settings: 10 µM unless noted
# HS 578T breast = settings: 10 µM unless noted
# NCI/ADR-RES ovarian = settings: 10 µM unless noted
# T-47D breast = settings: 10 µM unless noted
# BT-549 breast = settings: 10 µM unless noted
# MDA-MB-435 melanoma = settings: 10 µM unless noted
# SW-620 colon = settings: 10 µM unless noted
# MCF7 breast = settings: 10 µM
# HCT-116 colon = settings: 10 µM unless noted
# HCC-2998 colon = settings: 10 µM unless noted
# KM12 colon = settings: 10 µM unless noted
Compound,growth (RPMI-8226 leukemia),growth (OVCAR-8 ovarian),growth (OVCAR-5 ovarian),growth (OVCAR-4 ovarian),growth (IGROV1 ovarian),growth (OVCAR-3 ovarian),growth (HS 578T breast),growth (NCI/ADR-RES ovarian),growth (T-47D breast),growth (BT-549 breast),growth (MDA-MB-435 melanoma),growth (SW-620 colon),growth (MCF7 breast),growth (HCT-116 colon),growth (HCC-2998 colon),growth (KM12 colon)
COc1cccc2c(=O)c3c(sc12)c(NCCCNCCO)nc1ccccc13,29.1%,49.8%,77.8%,42.4%,26.2%,54.6%,35.9%,60.6%,72.1%,84.8%,15%,-73.9% (active),-13.6% (active),31.5%,37.9%,31.3%
O=C(Cn1cc(COc2ncnc3c2cnn3-c2ccccc2)nn1)Nc1cccc2ccccc12,93.7%,87.9%,98.4%,76.9%,102%,109%,85.1%,94.8%,87.1%,99.5%,94%,99.1%,85%,102%,104%,93.8%
COc1cc(/C=C2\CN(C)C/C(=C\c3cc(CN4CCCCC4)c(O)c(OC)c3)C2=O)cc(CN2CCCCC2)c1O,25.9%,39.2%,38.8%,38.6%,68.4%,7.74% (active),81.9%,70.7%,67.2%,61.3%,2.5% (active),20%,11.7%,30.7%,16.1%,5.98% (active)
CNCCNc1nc2ccccc2c2c(=O)c3cc(F)ccc3sc12,-3.62% (active),17.3%,86.4%,49.1%,37.6%,40.4%,56.9%,62.4%,-13.4% (active),82.4%,-61.1% (active),-63.3% (active),-44.5% (active),0.271% (active),-41.8% (active),-33.8% (active)
COC(=O)c1c2c(c(C)[n+]([O-])c1C)C(=O)C(NCc1ccc(F)c(F)c1)=CC2=O,29.9%,4.63% (active),41.4%,-93.4% (active),0.321% (active),-19% (active),80.2%,-6.62% (active),10.9%,66.4%,-88.4% (active),3.6% (active),-43.3% (active),1.74% (active),9.25% (active),10.4%
O=C1/C(=C/c2ccc(O)cc2)COc2ccc(O)c(O)c21,-6.76% (active),17.6%,43.7%,43.7%,8.79% (active),-8.96% (active),47.4%,27.2%,11.8%,57.5%,19.5%,28.4%,13.8%,20.8%,75.7%,19.8%
Cc1sc2ncn(CC(=O)Nc3ccc(S(N)(=O)=O)cc3)c(=O)c2c1C,106%,96.5%,99.2%,108%,102%,108%,95.8%,105%,96.5%,97.7%,105%,100%,101%,106%,113%,102%
CCCN1CCN(c2ccc3nc(-c4ccc5nc(-c6cc(OC)ccc6OC)[nH]c5c4)[nH]c3c2)CC1,-17% (active),106%,113%,81.1%,103%,122%,111%,111%,98.8%,96.3%,106%,-70.2% (active),-63.3% (active),-57.3% (active),113%,32.3%
COc1ccc(/C=c2\sc3n(c2=O)NC2C(N=3)N(C)C(=O)N2C)cc1 (stereo not drawn),96.1%,101%,95.1%,100%,99.8%,102%,95.9%,100%,102%,111%,89.6%,105%,94.5%,100%,108%,95.2%
Cc1ccc(C2CC(c3ccc(Nc4nc(NCCO)nc(Nc5ccc(Cl)cc5)n4)cc3)=NN2c2cc(Cl)cc(Cl)c2)cc1 (stereo not drawn),101%,97.4%,94.2%,102%,87.8%,102%,68.3%,105%,94.5%,95.9%,98.8%,101%,88.2%,103%,111%,103%
CC1(O)COCCCCOc2c(CN)cccc2NC(=O)c2nc(cnc2N)-c2ccc(cc2)S(=O)(=O)C(C)(C)C1 (stereo not drawn),-36.8% (active),-22.8% (active),3.73% (active),-70.2% (active),-57.3% (active),-77.2% (active),-53.2% (active),48.5%,-19.8% (active),85.4%,-93.4% (active),-64.2% (active),-79.4% (active),-56.5% (active),-1.91% (active),-72.7% (active)
Cc1ccc2cccc(Oc3ccc(Nc4ncnc5onc(-c6ccccc6)c45)cc3)c2n1,111%,91%,94.6%,71.9%,77.2%,93.8%,89.4%,87.3%,65.2%,93.3%,79.9%,87%,79.5%,58.5%,100%,63.8%
COC(=O)/C(CCC=C(C)C)=C1\[C@@H](OC(C)=O)C[C@@]2(C)[C@H]1C[C@@H](O)[C@H]1[C@@]3(C)CC[C@H](NC(=O)c4cnccn4)[C@@H](C)[C@@H]3CC[C@@]12C,75.8%,92.5%,109%,98.4%,107%,108%,96.4%,99.4%,87.4%,100%,103%,104%,96%,93.1%,104%,102%
COC(=O)/C(CCC=C(C)C)=C1\[C@@H](OC(C)=O)C[C@@]2(C)[C@H]1CC(=O)[C@H]1[C@@]3(C)CC[C@H](NCc4ccccc4)[C@@H](C)[C@@H]3CC[C@@]12C,49.5%,92.4%,95%,80.7%,73.4%,89.2%,73.7%,88.3%,92.3%,89.7%,91.2%,81.5%,82.2%,73%,66.6%,101%
NCCOc1ncccc1/C=C1\c2ccccc2-c2ccc([N+](=O)[O-])cc21,-21.5% (active),-13% (active),-72.8% (active),-69.2% (active),-80.2% (active),-77.7% (active),-5.23% (active),-45.4% (active),-30.4% (active),-17.2% (active),-70.5% (active),-50.3% (active),-42% (active),-74.6% (active),-82.2% (active),-51.5% (active)
O=C(/C=C/c1ccc(C(F)(F)F)cc1)c1ccc(Nc2nc(NCCO)nc(N3CCOCC3)n2)cc1,2.35% (active),28.5%,68.6%,22.8%,25.4%,-31.9% (active),78.1%,74.7%,32.7%,61%,22.1%,-6.72% (active),3.91% (active),-28.3% (active),63.9%,-32.2% (active)
COc1cc(/C=C/C(=O)c2ccc(Nc3nc(NCCO)nc(N4CCOCC4)n3)cc2)cc(OC)c1OC,-21% (active),11.6%,34%,23.9%,20.6%,2.88% (active),9.53% (active),53.7%,32.1%,33.5%,10.1%,7.8% (active),3.22% (active),9.47% (active),20%,7.4% (active)
NCCOc1ccccc1/C=C1\c2ccccc2-c2ccc([N+](=O)[O-])cc21,-48.6% (active),-38.7% (active),22.3%,30.3%,23.8%,-49.8% (active),26.3%,23.5%,12.5%,84.8%,-53.8% (active),-82.4% (active),-60.9% (active),-95.3% (active),-53.3% (active),-59.9% (active)
